Assay [1] is described as follows: qHTS of pediatric cancer cell lines to identify multiple opportunities for drug repurposing: Confirmatory screen for LAN-5 cells (AID 1347113). Also: potency is read from the fitted curve at half-maximal effect; nearly all actives have a fitted effect of over 65% in size. The method, boiled down: (§1)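 Cells (500-1,000/well) in growth media were settled 5 h at 37 degrees C, then given compounds for 48 h. Viability was read as CellTiter-Glo luminescence. Primary runs used MIPE at 11 points (0.78 nM-46 µM) and NPC at 8 points (0.59 nM-46 µM); follow-ups used 11 points.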
(In qHTS, concentration-response curves come from the screen itself.)

Assay [2] in a line: qHTS of pediatric cancer cell lines to identify multiple opportunities for drug repurposing: Confirmatory screen for BT-37 cells (AID 1347117).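 Also: potency is read from the fitted curve at half-maximal effect; viability measured after 48 h of compound exposure; nearly all actives have a fitted effect of over 55% in size.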 The essentials: as §1
Assay [3] in a line: qHTS of pediatric cancer cell lines to identify multiple opportunities for drug repurposing: Confirmatory screen for TC32 cells (AID 1347118).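 Also: potency is read from the fitted curve at half-maximal effect; cells exposed to compound for 48 h before the read; nearly all actives have a fitted effect of over 65% in size.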 The essentials: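 Luminescent CellTiter-Glo read-out of metabolically active TC32 cells after 48 h compound exposure. Primary: MIPE 11-point, 0.78 nM–46 µM; NPC 8-point, 0.59 nM–46 µM. Confirmatory: 11-point dilutions.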
Assay [4] can be described thus: qHTS of pediatric cancer cell lines to identify multiple opportunities for drug repurposing: Confirmatory screen for MG 63 (6-TG R) cells (AID 1347119). Also: potency is read from the fitted curve at half-maximal effect; nearly all actives have a fitted effect of over 55% in size. The essentials: as §1
A short description of assay [5]: qHTS of pediatric cancer cell lines to identify multiple opportunities for drug repurposing: Confirmatory screen for Rh41 cells (AID 1347123). Also: potency is read from the fitted curve at half-maximal effect; nearly all actives have a fitted effect of over 60% in size. The essentials:
as §1

A short description of assay [6]: qHTS of pediatric cancer cell lines to identify multiple opportunities for drug repurposing: Confirmatory screen for Rh30 cells (AID 1347126). Also: potency is read from the fitted curve at half-maximal effect; nearly all actives have a fitted effect of over 55% in size. The method, boiled down: as §1
The nature of assay [7]: qHTS of pediatric cancer cell lines to identify multiple opportunities for drug repurposing: Confirmatory screen for Saos-2 cells (AID 1347127). Also: nearly all actives have a fitted effect of over 60% in size. Also: potency is read from the fitted curve at half-maximal effect. The method, boiled down: as §1
Assay [8] is described as follows: qHTS of pediatric cancer cell lines to identify multiple opportunities for drug repurposing: Confirmatory screen for OHS-50 cells (AID 1347128).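 Also: potency is read from the fitted curve at half-maximal effect; compound exposure lasted 48 h at 37 degrees C; nearly all actives have a fitted effect of over 55% in size.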 The method, boiled down: as §1
Assay [9] can be described thus: qHTS of pediatric cancer cell lines to identify multiple opportunities for drug repurposing: Confirmatory screen for SK-N-SH cells (AID 1347129).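 Also: cells exposed to compound for 48 h before viability read; nearly all actives have a fitted effect of over 60% in size.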 Also: potency is read from the fitted curve at half-maximal effect. The method, boiled down: as §1
Assay [10] deals with Zika virus NS2B-NS3 protease. The experiment in a line: Primary screen GU AMC qHTS for Zika virus inhibitors (AID 1347154). Also: nearly all actives have a fitted effect of over 70% in size. Also: potency is read from the fitted curve at half-maximal effect. The method, boiled down: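 Unlinked Zika NS2B hydrophilic domain/NS3 protease domain noncovalent complex (25 nM final) in 10 mM Tris-HCl pH 8.0, 0.01% Tween 20, with AMC peptide substrate. Fluorescence (ex 340, em 450 nm) change over 15 min, room temperature; percent inhibition fitted to 4-parameter Hill equation.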

Assay [11] relates to Zika virus NS2B-NS3 protease (unlinked). As to the kind of experiment: Optimization of GU AMC qHTS for Zika virus inhibitors: Unlinked NS2B-NS3 protease assay (AID 1347151). Also: nearly all actives have a fitted effect of over 80% in size. Also: potency is read from the fitted curve at half-maximal effect. The essentials: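 Unlinked protease (25 nM final); buffer 10 mM Tris-HCl pH 8.0 + 0.01% Tween 20; AMC substrate; 15 min RT, dark; Δfluorescence normalized to no-inhibitor/no-enzyme controls; 4-parameter Hill fit.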

The target in a further assay is Furin (Homo sapiens) (UniProt P09958). As to the kind of experiment: Furin counterscreen qHTS for Zika virus inhibitors (AID 1347149). Also: nearly all actives have a fitted effect of over 70% in size. Also: potency is read from the fitted curve at half-maximal effect. The essentials: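 Counterscreen measures cleavage of 2 microM BOC-RVRR-AMC, below its ~15 microM Km, by 5 nM full-length human furin at pH 7.0 after a 15-min compound preincubation. Inhibition derives from the 15-min fluorescence increase at 37C.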
Furin (Homo sapiens), sequence (P09958 whole entry, looked up): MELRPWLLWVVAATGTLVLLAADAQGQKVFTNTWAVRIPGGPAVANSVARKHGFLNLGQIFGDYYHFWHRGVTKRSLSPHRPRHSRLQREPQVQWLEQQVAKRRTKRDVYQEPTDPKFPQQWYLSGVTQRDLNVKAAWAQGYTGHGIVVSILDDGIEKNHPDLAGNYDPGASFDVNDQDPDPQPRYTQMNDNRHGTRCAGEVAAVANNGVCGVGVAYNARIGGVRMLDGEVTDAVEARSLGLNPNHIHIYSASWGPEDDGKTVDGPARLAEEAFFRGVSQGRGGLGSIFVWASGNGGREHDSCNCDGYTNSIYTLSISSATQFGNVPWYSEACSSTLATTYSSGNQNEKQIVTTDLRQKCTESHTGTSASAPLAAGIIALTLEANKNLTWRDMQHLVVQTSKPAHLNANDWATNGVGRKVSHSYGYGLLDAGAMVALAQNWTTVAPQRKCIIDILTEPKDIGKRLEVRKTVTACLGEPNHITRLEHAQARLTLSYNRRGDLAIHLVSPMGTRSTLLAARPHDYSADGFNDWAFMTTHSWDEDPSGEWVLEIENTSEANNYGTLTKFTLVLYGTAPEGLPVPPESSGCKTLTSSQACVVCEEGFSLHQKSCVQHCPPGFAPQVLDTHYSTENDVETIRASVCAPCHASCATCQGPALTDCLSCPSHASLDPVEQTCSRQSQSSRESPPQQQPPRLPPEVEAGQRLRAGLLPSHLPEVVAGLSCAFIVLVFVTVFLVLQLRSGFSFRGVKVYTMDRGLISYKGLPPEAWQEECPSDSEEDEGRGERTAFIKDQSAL
A general note: The purpose of a counterscreen is to sort out artefacts and off-target activity.

In assay [12] the target is N-terminal Xaa-Pro-Lys N-methyltransferase 1 (Homo sapiens) (UniProt Q9BV86). The experiment in a line: qHTS Assay for Inhibitors of N-terminal methyltransferase 1 (NTMT1): LOPAC validation of the NTMT1 SAHH-coupled ThioGlo3 Assay (AID 1347143).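 Also: SAH from peptide methylation measured as thiol fluorescence via SAHH coupling and ThioGlo3; nearly all actives have a fitted effect of over 70% in size.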 The method, boiled down:
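In this qHTS pilot against the LOPAC set, 125nM NTMT1 met compounds tested at multiple concentrations, and fluorescence was normalized to background.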

Assay [13] can be described thus: qHTS of pediatric cancer cell lines to identify multiple opportunities for drug repurposing: Confirmatory screen for control Hh wild type fibroblast cells (AID 1347121). Also: nearly all actives have a fitted effect of over 70% in size. The method, boiled down: as §1
The test system of assay [14] is Zika virus NS2B-NS3 protease (unlinked complex). As to the kind of experiment: Confirmatory screen GU AMC qHTS for Zika virus inhibitors (AID 1347153). Also: nearly all actives have a fitted effect of over 70% in size. The essentials: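 Noncovalent NS2B hydrophilic domain/NS3 protease complex (25 nM) in 10 mM Tris-HCl pH 8.0, 0.01% Tween 20 was preincubated 15 min at room temperature with compounds. Then 10 µM AMC substrate (Km 18.3 µM) was added; fluorescence was read over 15 min and fitted to a 4-parameter Hill equation.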

The nature of assay [15]: qHTS of pediatric cancer cell lines to identify multiple opportunities for drug repurposing: Confirmatory screen for NB-EBc1 cells (AID 1347115).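 Also: cells exposed to compound for 48 h before the viability read; nearly all actives have a fitted effect of over 45% in size.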 The method, boiled down: as §1
The nature of assay [16]: qHTS of pediatric cancer cell lines to identify multiple opportunities for drug repurposing: Confirmatory screen for RD cells (AID 1347124).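 Also: cells exposed to compound for 48 h before viability readout; nearly all actives have a fitted effect of over 65% in size.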 The method, boiled down:
as §1

The nature of assay [17]: qHTS of pediatric cancer cell lines to identify multiple opportunities for drug repurposing: Confirmatory screen for Rh18 cells (AID 1347125). Also: nearly all actives have a fitted effect of over 55% in size. The essentials:
as §1

Each structure is given as a SMILES string. Results filed as inconclusive are left out. Calls of active or inactive are those of the source. Calls follow the shape of the dose curve; as a rule, active = well fitted curve in the direction sought with a large enough effect; inconclusive = small, poorly fitted or top-dose-only effect, or another doubt; inactive = no such curve, though single readings can be large; an effect the other way counts as inactive or inconclusive.

N-terminal Xaa-Pro-Lys N-methyltransferase 1 (Homo sapiens), sequence (Q9BV86 whole entry, looked up): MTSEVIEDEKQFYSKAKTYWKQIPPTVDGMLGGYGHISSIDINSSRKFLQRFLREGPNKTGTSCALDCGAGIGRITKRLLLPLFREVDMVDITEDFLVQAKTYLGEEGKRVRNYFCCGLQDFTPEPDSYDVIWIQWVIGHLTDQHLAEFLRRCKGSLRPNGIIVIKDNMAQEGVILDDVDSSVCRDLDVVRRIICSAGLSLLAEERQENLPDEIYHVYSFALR

`COc1ccc(-c2ccc3c(N4CCOC[C@H]4C)nc(N4CCOC[C@H]4C)nc3n2)cc1CO`: the Potency in assay [1] is 0.293 µM (active); in [2], 0.233 µM (active); in [3], 0.208 µM (active); in assay [4], 0.0928 µM (active); in assay [5] it was 0.233 µM (active); in [6], 0.185 µM (active). Also, the Potency in assay [7] is 0.928 µM (active); in assay [8] it was 2.08 µM (active); in assay [9], 0.526 µM (active); in [10], 6.81 µM (active).
On to `O=c1[nH]cnc2[nH]ncc12`, for which the Potency result in [11] and in assay [10] was “inactive” throughout.
As for `CCn1cc(C(=O)O)c(=O)c2cc(F)c(N3CCNC(C)C3)c(F)c21` (stereo not drawn), the Potency was 24.1 µM (active) with Furin (Homo sapiens), 26.7 µM (active) in [11] and 29.9 µM (active) in [10].
On to `NS(=O)(=O)c1cc2c(cc1Cl)NC=NS2(=O)=O`, for which the Potency entry in [12], in assay [11] and in assay [10] was “inactive” in each case.
Consider `CC(C)C[C@H](NC(=O)[C@@H](O)[C@H](N)Cc1ccccc1)C(=O)O`, for which the Potency entry in assay [11] and in assay [10] was “inactive” throughout.
In the case of `CCOc1cc(N2CCC(O)CC2)ccc1Nc1ncc2c(n1)N(C)c1ccccc1C(=O)N2C`, the Potency in assay [2] was 7.37 µM (active); in assay [3], 0.928 µM (active); in assay [4] it was 4.14 µM (active); in [9], 7.43 µM (active). Moreover, the Potency entry in [13] and in [10] was “inactive” in each case.
With `CCCc1nc2c(C)cc(-c3nc4ccccc4n3C)cc2n1Cc1ccc(-c2ccccc2C(=O)O)cc1`, the Potency in the assay with Furin (Homo sapiens) is 24.1 µM (active). The Potency entry in [14] and in [10] was “inactive” in each case.
With `CCCc1nn(C)c2c(=O)[nH]c(-c3cc(S(=O)(=O)N4CCN(C)CC4)ccc3OCC)nc12`, the Potency result in [11] and in assay [10] was “inactive” each time.
In the case of `CCCS(=O)(=O)Nc1ccc(F)c(C(=O)c2c[nH]c3ncc(-c4ccc(Cl)cc4)cc23)c1F`, the Potency result in [15], in assay [13], in assay [16], in [9] and in assay [10] was “inactive” in each case. The Potency was 18.5 µM (active) in assay [3] and 13.1 µM (active) in [5].
As to `Cc1[nH]c(=O)c(C#N)cc1-c1ccc2nccn2c1`, the Potency entry (in the assay with Furin (Homo sapiens); in assay [14]; in assay [10]) was “inactive” in each case. In assay [11], the Potency is 21.2 µM (active).
On to `C#Cc1cccc(Nc2ncnc3cc(OCCOC)c(OCCOC)cc23)c1`, for which the Potency was 5.85 µM (active) in assay [2], 14.7 µM (active) in assay [3], 16.5 µM (active) in assay [4] and 9.27 µM (active) in [5]. Further, the Potency result in [13], in [16], in assay [17], in [7], in assay [9] and in [10] was “inactive” throughout.
Regarding `OC(CCN1CCCCC1)(c1ccccc1)C1CC2C=CC1C2` (stereo not drawn), the Potency result in assay [11] and in assay [10] was “inactive” each time.
Turning to `NNCCc1ccccc1`, the Potency result in assay [11] and in [10] was “inactive” each time.
Regarding `CCC(C)N(C)C(=O)c1cc2ccccc2c(-c2ccccc2Cl)n1` (stereo not drawn), the Potency entry in assay [11] and in [10] was “inactive” each time.

The values above are taken from PubChem BioAssay (NCATS).
